# From the supplement of paper PMC10646978
# ± gives the standard deviation.
# Experiments:
# Settings in all cases: modulator concentration 10 µM
# [1] = tested on: RAW-Dual (murine macrophage reporter line); assay: NF-kB reporter (SEAP) activity fold change vs agonist alone; higher = enhanced NF-kB activity
# In short: (§1)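 In 384-well plates holding 50 000 RAW-Dual murine macrophage reporter cells per well, compound at 10 μM final was pre-incubated for 1 hour at 37 °C, after which a PRR agonist was added overnight. Supernatant SEAP read with QUANTI-Blue at 620 nm absorbance reported NF-κB, and Lucia luciferase read with QUANTI-Luc luminescence reported IRF. Fold change values come from dividing each reporter signal by the mean of agonist-only control wells on the same plate, averaged over replicate plates with propagated errors.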
# [2] = tested on: RAW-Dual (murine macrophage reporter line); assay: IRF reporter (Lucia luciferase) activity fold change vs agonist alone; higher = enhanced IRF activity
# In short: as §1
# [3] = tested on: RAW-Dual (murine macrophage reporter line); assay: viability score (confluency relative to resting cells, overnight) (fraction); higher = more viable, active = viable (0.7 or more)
# In short: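 Compound was added at a final 10 μM to RAW-Dual macrophages in 384-well plates and left overnight. Confluency was imaged with IncuCyte, and two masks were generated in IncuCyte software over all imaged wells. Each viability score is confluency relative to resting cells, and a compound met the cutoff only when both masks were above 70% of resting cells.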
# [4] = agonist: CpG ODN 1826 0.5 ug/mL
SMILES,"NF-kB reporter [1, 4]",NF-kB reporter ([1]; agonist: LPS 0.1 ug/mL),NF-kB reporter ([1]; agonist: MPLA […]),IRF reporter ([2]; agonist: 3'3'-cGAMP 10 ug/mL),IRF reporter ([2]; agonist: LPS 0.1 ug/mL),IRF reporter ([2]; agonist: MPLA […]),viability score [3]
CC(C)CC(C(=O)Nc1cccc(O)c1)N1C(=O)c2ccccc2C1=O (centres undefined),0.947 ± 0.076,1.04 ± 0.099,1.16 ± 0.083,1.04 ± 0.04,1.64 ± 0.15,1.63 ± 0.14,0.913 (active)
CC[C@@]1(O)C(=O)OCc2c1cc1n(c2=O)Cc2cc3c(CN(C)C)c(O)ccc3nc2-1 [Prestw-1196],2.33 ± 0.13,1.27 ± 0.08,2.43 ± 0.16,2.88 ± 0.099,3.79 ± 0.35,3.07 ± 0.43,0.689 (inactive)
CCN(CC)C(=O)N1CCN(C)CC1.O=C(O)CC(O)(CC(=O)O)C(=O)O,1.04 ± 0.19,0.975 ± 0.18,0.92 ± 0.065,0.895 ± 0.057,1.23 ± 0.23,1.16 ± 0.27,0.995 (active)
CN1CCN(CC(O)Cn2c3ccccc3c3ccccc32)CC1.O=C(O)C(=O)O (centres undefined),0.964 ± 0.074,0.946 ± 0.1,0.983 ± 0.093,0.609 ± 0.02,1.39 ± 0.19,1.45 ± 0.23,1.01 (active)
COc1ccc2oc(=O)c(-c3csc(NC(=O)C=CC(=O)O)n3)cc2c1,1.09 ± 0.099,0.895 ± 0.086,0.985 ± 0.027,0.353 ± 0.017,0.938 ± 0.11,0.844 ± 0.13,0.959 (active)
CN1C(=O)OC(C)(C)C1=O,1.01 ± 0.12,1.09 ± 0.075,1.05 ± 0.03,1.04 ± 0.17,1.01 ± 0.14,0.957 ± 0.22,1 (active)
O=C(NCc1cccc(Oc2ccccn2)c1)C1c2ccccc2Oc2ccccc21,0.52 ± 0.041,1.12 ± 0.088,0.883 ± 0.039,0.801 ± 0.077,1.01 ± 0.12,1.11 ± 0.27,0.992 (active)
COC(=O)COc1ccc2oc(=O)cc(-c3cc4cccc(OC)c4o3)c2c1,0.858 ± 0.065,1.06 ± 0.12,1.05 ± 0.025,0.928 ± 0.052,0.872 ± 0.084,1.04 ± 0.086,0.992 (active)
Cc1nc(N(C)C)nc(C)c1NC(=O)CC(C)C,0.95 ± 0.066,0.92 ± 0.075,0.837 ± 0.089,1.1 ± 0.055,0.967 ± 0.1,0.897 ± 0.39,1.01 (active)
CN1C(=N)NC(=O)C1=Cc1cc(Br)cc(Br)c1O,0.879 ± 0.099,0.898 ± 0.09,0.954 ± 0.04,0.96 ± 0.069,0.951 ± 0.046,1.01 ± 0.11,0.998 (active)
Cc1ccc(C(=O)N2N=C(c3ccc(Cl)cc3)CC2(O)C(F)(F)F)o1 (centres undefined),0.721 ± 0.06,0.82 ± 0.054,0.974 ± 0.097,0.975 ± 0.06,1.33 ± 0.077,1.42 ± 0.16,1 (active)
O=S(=O)(C=Cc1ccccc1)NCc1ccccc1,0.933 ± 0.15,1.03 ± 0.083,0.953 ± 0.085,1.03 ± 0.028,1.28 ± 0.13,1.61 ± 0.37,0.97 (active)
COc1ccc(CC(N)C(=O)NC2C(CO)OC(n3cnc4c(N(C)C)ncnc43)C2O)cc1.Cl.Cl (centres undefined),0.817 ± 0.068,0.514 ± 0.044,0.936 ± 0.094,0.699 ± 0.022,1.03 ± 0.13,1.3 ± 0.21,0.817 (active)
C1=CC2CC1CC2CN1CCC(N2CCCCC2)CC1 (centres undefined),0.089 ± 0.0093,0.949 ± 0.072,1.26 ± 0.13,0.578 ± 0.038,1.69 ± 0.099,1.79 ± 0.17,0.989 (active)
CCCC1=NN(c2ccc([N+](=O)[O-])cc2)C(=O)C1=CNC1CC1,0.833 ± 0.066,1.15 ± 0.065,0.934 ± 0.056,0.999 ± 0.043,1.49 ± 0.12,1.18 ± 0.2,1.01 (active)
NC(=S)c1cc2ccc(O)cc2oc1=O,0.808 ± 0.16,1.01 ± 0.082,2.26 ± 1.2,0.925 ± 0.043,0.979 ± 0.12,1.05 ± 0.11,1.01 (active)
C=Cc1c(C)c2cc3nc(cc4[nH]c(cc5nc(cc1[nH]2)C(C)=C5CCC(=O)O)c(CCC(=O)OC)c4C)[C@@]1(C)C3=CC=C(C(=O)OC)C1C(=O)OC (some centres undefined) [Prestw-1105],0.611 ± 0.075,0.869 ± 0.069,1.17 ± 0.16,0.131 ± 0.018,0.642 ± 0.13,0.457 ± 0.16,0.669 (inactive)
Br.Cc1ccc(-c2csc(N3N=C(c4ccc(F)cc4)CC3c3ccc(C(C)C)cc3)n2)cc1C (centres undefined),0.948 ± 0.083,1.01 ± 0.072,0.903 ± 0.088,0.824 ± 0.027,1.35 ± 0.14,1.13 ± 0.099,1 (active)
CC(C)NC(=O)CCn1c(=O)c2cc(Cl)ccc2n2c(SCc3ccc(F)cc3)nnc12,0.992 ± 0.077,1.01 ± 0.093,1.1 ± 0.06,1.02 ± 0.056,1.15 ± 0.19,1.41 ± 0.39,0.964 (active)
CC1CC(OC(=O)C(O)c2ccccc2)CC(C)(C)C1 (centres undefined),0.872 ± 0.037,1.02 ± 0.11,1.11 ± 0.18,1 ± 0.051,1.25 ± 0.25,1.48 ± 0.5,1.01 (active)
Nc1nc(N)c2nc(-c3ccccc3)c(N)nc2n1,0.861 ± 0.15,1.03 ± 0.17,0.891 ± 0.056,0.56 ± 0.017,1.17 ± 0.27,1.18 ± 0.18,0.92 (active)
COc1cc(C=Nc2ccc3oc(-c4ccc(C(C)(C)C)cc4)nc3c2)ccc1OC(=O)c1ccc(Cl)cc1Cl,0.994 ± 0.056,0.981 ± 0.11,0.936 ± 0.11,0.931 ± 0.031,1.28 ± 0.15,1.14 ± 0.1,1.01 (active)
COc1c2occc2cc2ccc(=O)oc12,1.44 ± 0.21,1.21 ± 0.11,0.907 ± 0.051,0.91 ± 0.029,1.3 ± 0.15,1.04 ± 0.08,0.989 (active)
CCN(CC)c1ccc(C=NNC(=O)c2ccc(O)cc2)c(O)c1,2.52 ± 0.2,1.31 ± 0.089,5.86 ± 0.2,0.2 ± 0.0075,0.845 ± 0.038,0.758 ± 0.12,0.577 (inactive)
O=C1CCC(=O)N1CC(O)Cn1c2ccc(Cl)cc2c2cc(Cl)ccc21 (centres undefined),0.671 ± 0.035,0.816 ± 0.065,0.896 ± 0.05,0.839 ± 0.04,1.24 ± 0.25,1.19 ± 0.39,0.922 (active)
CC=CCn1c(=O)c2c(nc3n2CC(C(C)(C)C)=NN3)n(C)c1=O,1.02 ± 0.092,1.09 ± 0.1,1.08 ± 0.11,1 ± 0.026,1.28 ± 0.2,0.943 ± 0.099,0.96 (active)
CC(C)=CCC/C(C)=C/CC/C(C)=C/CSc1ccccc1C(=O)O,1.32 ± 0.071,0.929 ± 0.074,2.18 ± 0.19,0.18 ± 0.011,0.52 ± 0.084,0.721 ± 0.16,0.902 (active)
